The nature of test [1]: Caspase-3/7 induction in CHO-K1 cells by small molecules, qHTS assay (AID 1346980). Also: nearly all actives have a fitted effect of over 15% in size. In outline:
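Luminescent Caspase-Glo 3/7 read (30min, room temperature) quantified apoptosis induction. Cells were wild-type CHO-K1, treated with compound for 17hr at 37 C and 5% CO2.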
For orientation: In qHTS, concentration-response curves come from the screen itself.

The target of test [2] is Nuclear receptor subfamily 1 group I member 2 (Homo sapiens) (UniProt O75469). In words: Human pregnane X receptor (PXR) small molecule agonists, qHTS assay (AID 1346982). Also: nearly all actives have a fitted effect of over 35% in size. Also: potency is read from the fitted curve at half-maximal effect. Summed up:
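HepG2 PXR-Luc reporter line, 5% charcoal-stripped FBS; 5 hr pre-incubation, compound (DMSO) 24 hr at 37 C/5% CO2; ONE-Glo 30 min RT; luminescence read-out.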

The target of test [3] is Acetylcholinesterase (Homo sapiens) (UniProt P22303). The test can be described thus: Acetylcholinesterase (AChE) small molecule antagonists: colormetric cell-based qHTS assay (AID 1347395; calls by dose curve; also: nearly all actives have a fitted effect of over 30% in size). Summed up:
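SH-SY5Y cells attached overnight, exposed to compound 30 min at 37 C, then given DTNB/acetylthiocholine; after 90 min at 37 C, colorimetric thiocholine read gives cellular AChE activity.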

The target is the same in test [4]. In words: Acetylcholinesterase (AChE) small molecule antagonists: enzyme-based qHTS assay (AID 1347397; calls by dose curve; also: nearly all actives have a fitted effect of over 55% in size). Particulars: Potency: AChE enzyme activity inhibition. In outline:
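Colorimetric DTNB readout of acetylthiocholine hydrolysis, 10 min at room temperature, after 30 min room-temperature exposure of 50 mU/mL recombinant human enzyme to compound; DMSO vehicle control.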

The target is the same in test [5]. In words: Acetylcholinesterase (AChE) small molecule antagonists: fluorescence cell-based qHTS assay (AID 1347398; calls by dose curve; also: nearly all actives have a fitted effect of over 50% in size; also: potency is read from the fitted curve at half-maximal effect). Particulars: Potency: AChE activity. Summed up: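 Cellular AChE activity read as thiocholine from acetylthiocholine hydrolysis, detected by Thiolite Green fluorescence at 490/520 nm after 40 min at room temperature. Compounds were pre-incubated 30 min at 37 C on adherent SH-SY5Y cells.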

For test [6] the target is unchanged. In words: Acetylcholinesterase (AChE) small molecule antagonists: enzyme-based qHTS assay with human liver microsomes (AID 1347399; calls by dose curve; also: nearly all actives have a fitted effect of over 60% in size). Particulars: Potency: qHTS inhibition. In outline:
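Recombinant human AChE (50 mU/mL in the enzyme mix) and human liver microsomes (0.25 mg/mL final) were preincubated with compound and NADPH (0.25 mg/mL final) for 30 min at 37 C. Acetylthiocholine/DTNB was then added; thiocholine was read colorimetrically after 10 min at room temperature.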

The target in test [7] is Cytochrome P450 2D6 (Homo sapiens) (UniProt P10635). In words: Cytochrome P450 Family 2 Subfamily D Member 6 (CYP2D6) small molecule antagonists: luciferase reporter qHTS assay (AID 1671196). Also: nearly all actives have a fitted effect of over 50% in size. Also: potency is read from the fitted curve at half-maximal effect. As to activity change, negative = inhibition: series mostly up to about 120 µM. In outline:
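Luminogenic proluciferin substrate, CYP2D6 enzyme; 10 min RT preincubation with compound, NADPH regeneration system added, 1 h RT. Stop/detection reagent, 20 min RT, luminescence read (RLU). Signal proportional to CYP activity.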
In general terms: In a reporter assay the amount or activity of a reporter protein is the signal.

The target of test [8] is Cytochrome P450 2C19 (Homo sapiens) (UniProt P33261). The test can be described thus: Cytochrome P450 Family 2 Subfamily C Member 19 (CYP2C19) small molecule antagonists: luciferase reporter qHTS assay (AID 1671197). Also: nearly all actives have a fitted effect of over 65% in size. Also: potency is read from the fitted curve at half-maximal effect. As to activity change, negative = inhibition: series mostly up to about 120 µM. Summed up: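 P450-Glo CYP2C19 system: enzyme-substrate mix with compound 10 min at room temperature, then NADPH regeneration solution, 1 h at 37C. Proluciferin-to-luciferin conversion detected by luminescence after 20 min with detection reagent; ketoconazole as positive control.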
Chain of Cytochrome P450 2C19 (Homo sapiens) (P33261 whole entry, looked up): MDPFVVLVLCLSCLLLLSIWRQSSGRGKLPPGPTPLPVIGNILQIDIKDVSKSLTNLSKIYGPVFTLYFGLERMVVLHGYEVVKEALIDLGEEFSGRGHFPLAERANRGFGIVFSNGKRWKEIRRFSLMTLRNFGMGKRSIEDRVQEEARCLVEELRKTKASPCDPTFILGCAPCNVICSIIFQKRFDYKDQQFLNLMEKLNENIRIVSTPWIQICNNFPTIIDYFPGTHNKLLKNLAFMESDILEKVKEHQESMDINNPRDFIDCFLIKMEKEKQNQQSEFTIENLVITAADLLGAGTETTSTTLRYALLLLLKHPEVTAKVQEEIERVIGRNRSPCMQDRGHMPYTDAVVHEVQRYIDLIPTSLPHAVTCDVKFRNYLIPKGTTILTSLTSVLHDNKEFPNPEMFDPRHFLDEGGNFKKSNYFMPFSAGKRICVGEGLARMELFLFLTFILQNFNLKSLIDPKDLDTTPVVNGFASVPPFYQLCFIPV

For test [9], the target named is Voltage-gated inwardly rectifying potassium channel KCNH2 (Homo sapiens) (UniProt Q12809). In words: Human Ether-a-go-go-Related Gene (hERG) channel small molecule antagonists: fluorescence cell-based qHTS assay (AID 1671200).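 Also: hERG-expressing U2OS cells given a thallium stimulus after FluxOR II dye loading; series mostly up to about 77 µM; nearly all actives have a fitted effect of over 50% in size.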 Summed up: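 hERG-U2OS cells plated overnight at 37 C, loaded with FluxOR II dye 1 h at RT in dark; after 10 min, thallium stimulus added. Fluorescence (480/540 nm) read kinetically for 2 min at 1 s intervals.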
Chain of Voltage-gated inwardly rectifying potassium channel KCNH2 (Homo sapiens) (Q12809 whole entry, looked up): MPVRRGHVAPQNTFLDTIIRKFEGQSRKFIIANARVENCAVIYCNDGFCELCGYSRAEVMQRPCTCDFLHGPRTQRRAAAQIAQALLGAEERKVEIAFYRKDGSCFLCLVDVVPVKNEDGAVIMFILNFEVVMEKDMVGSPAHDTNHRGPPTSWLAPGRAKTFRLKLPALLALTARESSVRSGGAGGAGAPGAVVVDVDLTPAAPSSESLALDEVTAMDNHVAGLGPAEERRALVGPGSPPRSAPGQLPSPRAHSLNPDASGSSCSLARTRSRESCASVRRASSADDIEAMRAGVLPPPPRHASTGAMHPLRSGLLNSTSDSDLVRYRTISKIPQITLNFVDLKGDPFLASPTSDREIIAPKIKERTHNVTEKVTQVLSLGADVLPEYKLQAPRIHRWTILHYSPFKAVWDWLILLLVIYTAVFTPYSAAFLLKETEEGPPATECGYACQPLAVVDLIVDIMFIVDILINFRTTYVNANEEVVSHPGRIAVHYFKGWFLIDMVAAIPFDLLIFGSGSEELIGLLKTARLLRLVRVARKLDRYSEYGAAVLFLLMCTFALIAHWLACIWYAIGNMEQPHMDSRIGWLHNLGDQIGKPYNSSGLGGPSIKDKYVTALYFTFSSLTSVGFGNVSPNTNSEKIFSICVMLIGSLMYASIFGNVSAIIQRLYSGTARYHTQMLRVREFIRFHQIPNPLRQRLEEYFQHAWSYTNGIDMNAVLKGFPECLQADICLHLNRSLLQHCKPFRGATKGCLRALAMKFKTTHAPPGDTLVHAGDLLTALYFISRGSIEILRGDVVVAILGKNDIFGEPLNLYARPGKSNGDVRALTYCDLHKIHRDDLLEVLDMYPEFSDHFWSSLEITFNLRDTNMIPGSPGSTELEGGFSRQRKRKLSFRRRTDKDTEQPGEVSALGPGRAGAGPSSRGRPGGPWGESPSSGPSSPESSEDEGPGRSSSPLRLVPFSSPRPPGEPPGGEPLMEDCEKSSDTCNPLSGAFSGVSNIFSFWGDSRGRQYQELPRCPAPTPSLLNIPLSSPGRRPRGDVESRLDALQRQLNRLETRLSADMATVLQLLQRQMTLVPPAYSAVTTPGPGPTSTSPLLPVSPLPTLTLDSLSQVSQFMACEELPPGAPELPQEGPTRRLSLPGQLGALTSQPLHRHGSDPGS
Background: hERG is a cardiac potassium channel; its block is linked to QT prolongation.

Test [10] concerns the target Cytochrome P450 3A4 (Homo sapiens) (UniProt P08684). In words: Cytochrome P450 Family 3 Subfamily A Member 4 (CYP3A4) small molecule antagonists: luciferase reporter qHTS assay (AID 1671201). Also: nearly all actives have a fitted effect of over 50% in size. Also: potency is read from the fitted curve at half-maximal effect. As to activity change, negative = inhibition: series mostly up to about 120 µM. Summed up:
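P450-Glo CYP3A4 luminescent assay: compounds preincubated 10 min at room temperature with enzyme and proluciferin substrate, NADPH regeneration added, 1 h room-temperature reaction, stopped with luciferin detection reagent; luminescence read after 20 min. Ketoconazole positive control.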

The target of test [11] is Cytochrome P450 2C9 (Homo sapiens) (UniProt P11712). In words: Cytochrome P450 Family 2 Subfamily C Member 9 (CYP2C9) small molecule antagonists: luciferase reporter qHTS assay (AID 1671198). Also: nearly all actives have a fitted effect of over 50% in size. Also: potency is read from the fitted curve at half-maximal effect. As to activity change, negative = inhibition: series mostly up to about 120 µM. In outline: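 Enzyme-substrate mix preincubated with compound 10 min at room temperature; reaction started with NADPH regeneration solution, 1 h 37C. Luminescent luciferin product read after 20 min detection reagent.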
Chain of Cytochrome P450 2C9 (Homo sapiens) (P11712 whole entry, looked up): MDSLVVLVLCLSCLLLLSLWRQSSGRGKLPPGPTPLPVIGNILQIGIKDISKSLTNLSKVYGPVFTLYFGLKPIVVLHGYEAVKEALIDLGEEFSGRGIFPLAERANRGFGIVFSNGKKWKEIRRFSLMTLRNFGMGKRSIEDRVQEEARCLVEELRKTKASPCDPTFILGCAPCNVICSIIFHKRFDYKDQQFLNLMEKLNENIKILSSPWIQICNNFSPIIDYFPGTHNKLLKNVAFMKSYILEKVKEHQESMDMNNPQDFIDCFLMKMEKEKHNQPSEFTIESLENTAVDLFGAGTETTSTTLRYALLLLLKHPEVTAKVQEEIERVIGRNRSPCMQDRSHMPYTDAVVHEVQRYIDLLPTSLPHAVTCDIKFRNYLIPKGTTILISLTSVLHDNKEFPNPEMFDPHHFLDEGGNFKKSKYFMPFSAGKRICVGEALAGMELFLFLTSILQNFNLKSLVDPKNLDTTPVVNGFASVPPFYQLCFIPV

Test [12] has as its target Cytochrome P450 1A2 (Homo sapiens) (UniProt P05177). The test can be described thus: Cytochrome P450 Family 1 Subfamily A Member 2 (CYP1A2) small molecule antagonists: luciferase reporter qHTS assay (AID 1671199). Also: nearly all actives have a fitted effect of over 50% in size. Also: potency is read from the fitted curve at half-maximal effect. As to activity change, negative = inhibition: series mostly up to about 120 µM. Summed up:
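Luminescence readout (relative luminescence units) after luciferin detection reagent, 20 min RT. Preceded by 1 h room-temperature CYP1A2 reaction with NADPH regeneration solution following 10 min compound preincubation with enzyme and proluciferin substrate. Furafylline positive control.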

In test [13] the target is Nuclear receptor subfamily 1 group I member 2 (Rattus norvegicus) (UniProt Q9R1A7). In words: Rat pregnane X receptor (rPXR) activation by small molecules, qHTS assay (AID 1346983). Also: nearly all actives have a fitted effect of over 20% in size. Particulars: rPXR luciferase reporter cells, One-Glo luminescence, 24 h; stronger effect = higher value. Summed up: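 Luminescent readout (One-Glo luciferase, 30 min room temperature) followed 24 hr compound treatment at 37 C of rPXR cells plated 2,000 per well and preincubated 5hr; qHTS format with compounds delivered in DMSO.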

For test [14], the target named is Nuclear receptor subfamily 1 group I member 2 (Homo sapiens) (UniProt O75469). The test can be described thus: CYP3A4 induction through human pregnane X receptor (PXR) by small molecules, qHTS assay (AID 1346984). Also: nearly all actives have a fitted effect of over 40% in size. In outline: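 HepG2-derived DPX-2 line carrying PXR plus a CYP3A4-promoter luciferase reporter; cells plated 5 hr, compound-exposed 24 hr at 37C. CYP3A4 activity probed with 3uM (final) Luciferin-IPA for 3hr, then luciferase read after One-Glo.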
Chain of Nuclear receptor subfamily 1 group I member 2 (Homo sapiens) (O75469 whole entry, looked up): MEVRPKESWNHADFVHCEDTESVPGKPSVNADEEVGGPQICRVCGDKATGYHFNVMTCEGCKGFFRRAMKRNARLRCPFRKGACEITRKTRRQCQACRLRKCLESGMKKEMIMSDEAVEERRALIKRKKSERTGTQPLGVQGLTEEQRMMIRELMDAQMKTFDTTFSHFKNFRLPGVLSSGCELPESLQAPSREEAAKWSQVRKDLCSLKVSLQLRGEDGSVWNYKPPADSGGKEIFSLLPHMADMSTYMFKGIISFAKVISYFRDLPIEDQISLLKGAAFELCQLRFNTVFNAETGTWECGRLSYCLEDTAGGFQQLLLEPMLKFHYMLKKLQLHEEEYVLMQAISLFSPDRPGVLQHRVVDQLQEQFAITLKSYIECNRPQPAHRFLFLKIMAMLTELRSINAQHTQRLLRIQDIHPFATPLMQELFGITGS

For test [15] the target is unchanged. The test can be described thus: Human pregnane X receptor (PXR) activation by small molecules, qHTS assay (AID 1346985). Also: nearly all actives have a fitted effect of over 40% in size. Summed up: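 DPX-2 cells (HepG2 co-transfected with a PXR response element and a CYP3A4-promoter luciferase construct) were seeded at 2,000 per well, rested 5 hr at 37C, then exposed to DMSO-dissolved compounds for 24 hr. Activation was read as luciferase luminescence.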

The record followed here is PubChem BioAssay (Tox21).

“And” between values parts separate entries of the source, which are not always exact repeats. Identical values can stand only once. Inconclusive results are not listed. The source holds several records for some structures; these can differ, active in one and inactive in another. The source made the active and inactive calls. Unless noted, calls follow the shape of the dose curve; as a rule, active = well fitted curve in the direction sought with a large enough effect in the repeat runs; inconclusive = weak or mixed curves; inactive = no such curve, though single readings can be large; an effect the other way counts as inactive or inconclusive.
% is scaled to controls: 0 for no effect and ±100 for the full control effect.

Chain of Cytochrome P450 1A2 (Homo sapiens) (P05177 whole entry, looked up): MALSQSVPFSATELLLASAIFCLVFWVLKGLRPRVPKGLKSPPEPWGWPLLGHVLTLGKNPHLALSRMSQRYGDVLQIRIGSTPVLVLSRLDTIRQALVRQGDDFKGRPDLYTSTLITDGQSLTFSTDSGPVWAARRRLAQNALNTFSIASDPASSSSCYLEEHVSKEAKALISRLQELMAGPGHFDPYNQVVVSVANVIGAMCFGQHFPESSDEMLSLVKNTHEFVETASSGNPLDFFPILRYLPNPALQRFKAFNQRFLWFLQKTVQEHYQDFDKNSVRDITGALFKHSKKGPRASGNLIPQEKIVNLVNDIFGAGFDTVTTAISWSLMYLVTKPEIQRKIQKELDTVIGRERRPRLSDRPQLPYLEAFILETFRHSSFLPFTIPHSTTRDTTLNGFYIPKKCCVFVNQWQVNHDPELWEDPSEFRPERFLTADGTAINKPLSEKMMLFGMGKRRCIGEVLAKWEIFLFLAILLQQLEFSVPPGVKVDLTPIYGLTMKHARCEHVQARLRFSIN
Chain of Cytochrome P450 2D6 (Homo sapiens) (P10635 whole entry, looked up): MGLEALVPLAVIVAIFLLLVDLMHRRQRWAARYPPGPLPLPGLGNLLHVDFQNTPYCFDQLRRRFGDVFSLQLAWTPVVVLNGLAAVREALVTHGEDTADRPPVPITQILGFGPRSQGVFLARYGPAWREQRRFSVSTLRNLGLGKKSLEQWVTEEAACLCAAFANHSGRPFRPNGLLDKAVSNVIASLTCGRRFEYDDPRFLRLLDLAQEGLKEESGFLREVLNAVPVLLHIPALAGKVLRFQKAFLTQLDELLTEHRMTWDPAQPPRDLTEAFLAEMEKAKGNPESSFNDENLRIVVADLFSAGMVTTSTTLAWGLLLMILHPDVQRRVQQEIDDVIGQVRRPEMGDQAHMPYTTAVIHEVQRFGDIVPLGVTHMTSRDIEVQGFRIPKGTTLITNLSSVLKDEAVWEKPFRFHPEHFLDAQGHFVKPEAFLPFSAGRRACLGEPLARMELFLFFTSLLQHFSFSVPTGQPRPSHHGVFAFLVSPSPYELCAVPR
Chain of Cytochrome P450 3A4 (Homo sapiens) (P08684 whole entry, looked up): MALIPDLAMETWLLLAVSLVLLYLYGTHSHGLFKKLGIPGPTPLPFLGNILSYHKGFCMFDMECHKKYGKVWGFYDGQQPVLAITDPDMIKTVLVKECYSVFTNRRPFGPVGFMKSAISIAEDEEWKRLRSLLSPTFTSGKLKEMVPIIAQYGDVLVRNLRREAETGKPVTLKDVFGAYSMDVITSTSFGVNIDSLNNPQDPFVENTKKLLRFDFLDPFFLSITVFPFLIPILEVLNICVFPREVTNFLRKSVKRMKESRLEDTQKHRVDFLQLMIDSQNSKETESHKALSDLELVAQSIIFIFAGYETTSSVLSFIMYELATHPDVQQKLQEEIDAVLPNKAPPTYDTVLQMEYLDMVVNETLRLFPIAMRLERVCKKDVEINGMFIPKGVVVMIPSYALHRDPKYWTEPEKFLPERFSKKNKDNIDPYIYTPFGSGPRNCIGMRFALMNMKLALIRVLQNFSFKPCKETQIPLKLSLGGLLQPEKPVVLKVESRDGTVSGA
Chain of Acetylcholinesterase (Homo sapiens) (P22303 whole entry, looked up): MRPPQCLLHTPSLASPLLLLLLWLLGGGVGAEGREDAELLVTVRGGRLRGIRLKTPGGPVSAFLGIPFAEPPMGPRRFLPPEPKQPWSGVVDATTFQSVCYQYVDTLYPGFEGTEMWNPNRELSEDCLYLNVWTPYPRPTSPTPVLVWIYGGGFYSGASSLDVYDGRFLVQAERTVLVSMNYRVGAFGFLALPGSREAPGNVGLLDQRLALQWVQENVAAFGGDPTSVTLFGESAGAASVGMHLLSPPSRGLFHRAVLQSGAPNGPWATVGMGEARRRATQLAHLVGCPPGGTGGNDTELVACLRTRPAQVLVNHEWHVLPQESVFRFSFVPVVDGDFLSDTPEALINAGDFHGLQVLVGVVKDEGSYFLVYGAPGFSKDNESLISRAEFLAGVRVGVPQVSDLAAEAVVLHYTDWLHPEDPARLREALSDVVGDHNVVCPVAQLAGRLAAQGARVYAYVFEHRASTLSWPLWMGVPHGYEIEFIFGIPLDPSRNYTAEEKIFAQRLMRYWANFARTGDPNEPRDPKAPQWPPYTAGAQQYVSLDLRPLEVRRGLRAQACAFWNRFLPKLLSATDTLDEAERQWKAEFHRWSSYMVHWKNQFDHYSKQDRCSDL

Consider `O=S(=O)(c1ccc(Cl)cc1)c1cc(Cl)c(Cl)cc1Cl`, for which, in test [1], the molecule was called inactive. The Potency in [2] is 30.6 µM (active); in [8], 251 nM (active) and 252 nM (active). Also, the Potency entry in test [3], in [4], in test [5], in test [6], in test [7] and in test [9] was “inactive” each time. In [10], the Potency entry is “inactive”.

On to `COc1ccc2c3c1O[C@H]1[C@@H](O)C=C[C@H]4[C@@H](C2)N(C)CC[C@@]341`, for which the molecule was classed as inactive in [1]. Besides, the Potency result in [2], in test [4], in [5], in test [8] and in test [10] was “inactive” throughout.

Regarding `CCC[CH2][Sn]([Cl])([Cl])[Cl]`, the result in test [1] was inactive. The Potency entry in test [2], in test [3], in test [4], in test [5], in test [7] and in test [11] was “inactive” each time. For the same molecule, the Potency result in [12] and in test [10] was “inactive” in each case. The Potency in [8] was 40.6 µM (active) and inactive.

For `CC(C#N)CCC#N` (configuration not stated), the call in test [1] was inactive. In addition, the Potency entry in test [2], in test [4], in test [7], in [8], in test [12] and in test [10] was “inactive” in each case. In addition, the Potency in test [5] was 35.2 µM (active) and inactive.

Take `CCCCCOC(=O)c1ccccc1C(=O)OCCCCC`: in test [1], the result was inactive. Also, the Potency entry in test [2], in test [3], in [4], in [5], in [6] and in test [7] was “inactive” throughout. Further, the Potency in test [8] is 11.2 µM (active) and 7.96 µM (active); in [11] it was 28.2 µM (active) and 7.96 µM (active).

Consider `CCNc1nc(NC(C)C)nc(SC)n1`, for which, in [1], the call was inactive. In addition, in test [2], the Potency was 54.8 µM (active) and 24.3 µM (active). In addition, the Potency entry in test [4], in test [5], in test [6], in test [7], in test [11] and in [9] was “inactive” in each case. The Potency result in test [10] was “inactive”.

As for `NCC(O)c1ccc(O)cc1` (configuration not stated), the result in test [1] was inactive. Moreover, the Potency entry in [2], in [7], in test [8], in [11], in test [12] and in test [9] was “inactive” in each case. In test [10], the Potency result is “inactive”.

Regarding `CCc1cccc(C)c1N(C(=O)CCl)C(C)COC` (configuration not stated), in test [1], the call was inactive. Further, the Potency in test [2] was 2.89 µM (active) and 3.06 µM (active); in test [8], 6.69 µM (active) and 6.33 µM (active); in test [11] it was 29.9 µM (active) and 28.3 µM (active); in test [12] it was 66.9 µM (active) and inactive. Also, the Potency result in test [4], in [5], in test [7] and in [10] was “inactive” in each case.

With `CCOP(=S)(OCC)SCCSCC`, the molecule was classed as inactive in test [1]. The Potency entry in test [2], in test [4], in test [5] and in test [9] was “inactive” throughout. In addition, the Potency in test [8] was 3.67 µM (active) and 1.07 µM (active); in test [12] it was 26 µM (active) and 7.57 µM (active); in [10] it was 4.12 µM (active) and 3.8 µM (active).

Turning to `OCCN(CCO)CCO`, in test [1], the outcome was inactive. The Potency entry in [2], in test [3], in [4], in test [5], in test [6] and in test [8] was “inactive” each time. Also, the Potency entry in test [11] and in [10] was “inactive” each time.

For the molecule `CN(C)CCO`, in test [1], the outcome was inactive. For the same molecule, the Potency result in [2], in test [4], in test [5], in test [6], in test [7] and in [8] was “inactive” in each case. Moreover, the Potency entry in test [12], in test [9] and in test [10] was “inactive” in each case.

`CN=C=S`: the molecule was called inactive in test [1]. The Potency in test [2] is 30.9 µM (active) and inactive; in test [8], 80.4 µM (active) and inactive; in test [12] it was 40.3 µM (active). In addition, the Potency entry in test [3], in test [4], in test [5], in test [6], in test [7] and in [11] was “inactive” in each case. In test [10], the Potency entry is “inactive”.

With `C=C(C)CCl`, the molecule was classed as inactive in test [1]. Also, the Potency result in [2], in [4], in test [5], in [7], in [11] and in test [9] was “inactive” in each case. In addition, in test [10], the Potency entry was “inactive”. The activity change, negative = inhibition in test [8] is 3.29% [at 10.5 µM] (inactive).

Turning to `Nc1ccc(Oc2ccc(N)cc2)cc1`, in [1], the molecule was classed as inactive. The Potency is 62 µM (active) in [2]; 36.1 µM (active) and 31.7 µM (active) in test [7]; 18.1 µM (active) and 20 µM (active) in test [8]; 14.4 µM (active) and 8.94 µM (active) in test [11]; 18.1 µM (active) and inactive in [10]. For the same molecule, the Potency entry in test [4], in [5] and in [6] was “inactive” each time.

Consider `COC(=O)NC(=S)Nc1ccccc1NC(=S)NC(=O)OC`, for which the molecule was called inactive in [1]. The Potency in test [2] was 61.1 µM (active) and 48.6 µM (active); in test [8] it was 63.3 µM (active) and 22.4 µM (active); in test [11] it was 39.9 µM (active). Also, the Potency result in [3], in [4], in test [5], in [6] and in test [9] was “inactive” each time.

With `O=C(NC(=O)c1c(F)cccc1F)Nc1cc(Cl)c(OC(F)(F)C(F)C(F)(F)F)cc1Cl` (configuration not stated), the outcome in test [1] and in test [14] was inactive. Besides, the Potency result in test [2], in test [15], in [4], in test [5], in test [6] and in test [7] was “inactive” throughout. The Potency result in test [9] and in test [10] was “inactive” throughout. Besides, in test [13], the max activation was -1.37% (inactive). For the same molecule, the Potency in test [8] is 10 µM (active) and 34.7 µM (active); in [11], 11.2 µM (active) and 17.4 µM (active).
